Structures are written as SMILES. Results filed as inconclusive are left out. Activity calls are given as the source filed them. The calls were made as follows, unless noted: active = hit-call score of the fitted dose curve at least 0.9, where 1 is the maximum; inactive = score below 0.9.

A short description of assay [1]: ATG_TAL_CIS: Attagene CIS-FACTORIAL HepG2 Assay for human TAL Basal Promoter (AID 2282966).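 Also: background control endpoint measuring basal TAL promoter reporter mRNA not a specific factor.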 As to conditions: HepG2 Attagene cis-factorial TAL promoter reporter; actives raise or lower the signal. The method in brief: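 Readout: reporter mRNA, fluorescence by CE. System: HepG2, transient multi-reporter transfection, endogenous TF activity. Exposure: 24 h. Analysis: bidirectional, DMSO-normalized; background control.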

Assay [2] in a line: ATG_TGFb_CIS: Attagene CIS-FACTORIAL HepG2 Assay for human Transforming Growth Factor (TGF) (AID 2282967). As to conditions: HepG2 Attagene CIS TGFb reporter, mRNA transcription; actives raise or lower the signal. The method in brief: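 Liver HepG2 line, cis-factorial reporter panel, 24 h dosing. Quantitation: RT-PCR products labeled with 6-FAM, cut with HpaI, resolved by capillary electrophoresis; DMSO-referenced bidirectional analysis.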

Assay [3] is described as follows: ATG_VDRE_CIS: Attagene CIS-FACTORIAL HepG2 Assay for human Vitamin D Receptor Element (VDRE) (AID 2282968). The following applies: HepG2 VDRE cis-reporter transcription, actives raise or lower the signal. The method in brief: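 Reporter mRNA induction, quantified by capillary electrophoresis of fluorescently labelled RT-PCR products, was read 24 h after dosing HepG2 cells carrying transiently transfected cis-regulated reporter units; gain or loss relative to DMSO.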

The target in assay [4] is X-box-binding protein 1 (Homo sapiens) (UniProt P17861). The assay can be described thus: ATG_Xbp1_CIS: Attagene CIS-FACTORIAL HepG2 Assay for human X-box Binding Protein 1 (XBP1) (AID 2282972). As to conditions: HepG2 XBP1 cis-element reporter, Attagene multiplex; actives raise or lower the signal. The method in brief: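 HepG2, transient MRTU transfection (cis-promoter driven), 24 h compound exposure. Total RNA → oligo(dT) RT → PCR → 6-FAM labeling → HpaI cut → CE. Bidirectional fit vs DMSO.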

Assay [5] can be described thus: ATG_M_19_TRANS: Attagene TRANS-FACTORIAL HepG2 Assay for M19 Transcription Factor (Internal Marker) (AID 2282974; active = hit-call score of the fitted dose curve at least 0.9, where 1 is the maximum). The following applies: HepG2 Attagene TRANS-FACTORIAL M19 internal marker reporter. The essentials: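 HepG2 transiently transfected with GAL4-UAS multiplex reporter constructs, exposed 24 h; reporter RNA quantified by RT-PCR, 6-FAM labeling, HpaI digestion and capillary electrophoresis; internal background marker fitted upward versus DMSO.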

Assay [6] in a line: ATG_GAL4_TRANS: Attagene TRANS-FACTORIAL HepG2 Assay for GAL4 (Internal Marker) (AID 2282976; active = hit-call score of the fitted dose curve at least 0.9, where 1 is the maximum). As to conditions: HepG2 Attagene TRANS GAL4 internal marker reporter. The essentials: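 Fluorescence from capillary electrophoresis of labelled RT-PCR products quantifies reporter mRNA induction after 24 h dosing of HepG2 cells carrying transfected GAL4-UAS reporter transcription units. Vehicle DMSO serves as baseline.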

For assay [7], the target named is Hepatocyte nuclear factor 4-alpha (Homo sapiens) (UniProt P41235). The assay can be described thus: ATG_HNF4a_TRANS: Attagene TRANS-FACTORIAL HepG2 Assay for human Hepatocyte Nuclear Factor 4 alpha (HNF4a) (AID 2282982; active = hit-call score of the fitted dose curve at least 0.9, where 1 is the maximum). As to conditions: HepG2 HNF4a transactivation reporter, mRNA readout. The essentials:
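Readout is fluorescent reporter-transcript fragments resolved by capillary electrophoresis after RT-PCR from HepG2 cells dosed for 24 h. Cells carried transfected GAL4-UAS reporter constructs measuring exogenous NR-GAL4 chimera activity; DMSO served as baseline.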

Assay [8] is described as follows: ATG_M_06_TRANS: Attagene TRANS-FACTORIAL HepG2 Assay for M06 Transcription Factor (Internal Marker) (AID 2282983; active = hit-call score of the fitted dose curve at least 0.9, where 1 is the maximum;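 also: reporter transcript level by RT-PCR then capillary electrophoresis fluorescence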). The following applies: HepG2 Attagene TRANS M06 internal marker reporter. The essentials:
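Measured by capillary electrophoresis of fluorescently labelled RT-PCR products, this endpoint reflects reporter mRNA in HepG2 cells harbouring exogenous NR-GAL4 reporter constructs after 24 h exposure, with DMSO as baseline.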

Assay [9] deals with Transcriptional activator Myb (Homo sapiens) (UniProt P10242). The assay can be described thus: ATG_Myb_CIS: Attagene CIS-FACTORIAL HepG2 Assay for human Myeloblastosis (Myb) Proto-Oncogene Transcription Factor (AID 2282986). The following applies: HepG2 Attagene CIS-FACTORIAL Myb reporter transcription; actives raise or lower the signal. The essentials:
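Transiently transfected HepG2 cells carrying a multiplexed cis-promoter reporter set report endogenous Myb activity after 24 h compound exposure. Reporter mRNA is read by RT-PCR with capillary electrophoresis of fluorescent products, fitted bidirectionally against DMSO.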

For assay [10], the target named is Nuclear respiratory factor 1 (Homo sapiens) (UniProt Q16656). Put plainly: ATG_NRF1_CIS: Attagene CIS-FACTORIAL HepG2 Assay for human Nuclear Respiratory Factor 1 (NRF1) Orphan Gene (AID 2282987). As to conditions: HepG2 NRF1 cis-element reporter, Attagene multiplex; actives raise or lower the signal. The essentials:
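HepG2 cells transiently transfected with multiple cis-regulated reporter units, exposed 24 h. Reporter mRNAs measured by RT-PCR, fluorescent labelling, HpaI digestion and capillary electrophoresis; bidirectional fitting against DMSO.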

Assay [11] can be described thus: ATG_NFI_CIS: Attagene CIS-FACTORIAL HepG2 Assay for human Nuclear Factor I (NFI) (AID 2282989). As to conditions: HepG2 cis-regulatory reporter, NFI response element transcription; actives raise or lower the signal. The essentials: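 Transfected HepG2 liver cells, exposed 24 h, supplied total RNA for oligo(dT) reverse transcription and reporter-specific PCR. Labelled, HpaI-cut fragments were sized by capillary electrophoresis; DMSO set the baseline for bidirectional fitting.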

The target in assay [12] is Bile acid receptor (Homo sapiens) (UniProt Q96RI1). The assay can be described thus: ATG_FXR_TRANS: Attagene TRANS-FACTORIAL HepG2 Assay for Farnesoid X Receptor (FXR) (AID 2282979; active = hit-call score of the fitted dose curve at least 0.9, where 1 is the maximum;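 also: hits raise reporter mRNA above DMSO so AC50 marks FXR activation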). As to conditions: HepG2 Attagene TRANS FXR-GAL4 reporter transcription. The essentials: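 Chimeric FXR-GAL4 activity in transiently transfected human HepG2 liver cells is scored as induction of reporter mRNA after 24 h of dosing. Detection uses RT-PCR with fluorescent labelling and capillary electrophoresis, with DMSO serving as baseline.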

Assay [13] concerns the target Oxysterols receptor LXR-alpha (Homo sapiens) (UniProt Q13133). The assay can be described thus: ATG_LXRa_TRANS: Attagene TRANS-FACTORIAL HepG2 Assay for human Liver X Receptor alpha (LXRa) (AID 2282980; active = hit-call score of the fitted dose curve at least 0.9, where 1 is the maximum). As to conditions: HepG2 Attagene TRANS reporter, LXRa transactivation. The method in brief:
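Transient HepG2 transfectants, 24 h dosing, RT-PCR/CE mRNA reporter quantitation; gain-of-signal vs DMSO.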

A short description of assay [14]: ATG_M_32_TRANS: Attagene TRANS-FACTORIAL HepG2 Assay for M32 Transcription Factor (Internal Marker) (AID 2282984; active = hit-call score of the fitted dose curve at least 0.9, where 1 is the maximum;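 also: transcript level of a background control reporter unit measured by RT-PCR and capillary electrophoresis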). As to conditions: HepG2 Attagene TRANS M32 internal marker reporter. The essentials: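 Measures reporter mRNA induction in human HepG2 liver cells after 24 h chemical treatment. Transcripts from transiently transfected GAL4-UAS reporter units are amplified, fluorescently labelled and sized by capillary electrophoresis; gain of signal relative to DMSO.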

Assay [15] addresses Nuclear receptor subfamily 4 group A member 2 (Homo sapiens) (UniProt P43354). The assay can be described thus: ATG_NURR1_TRANS: Attagene TRANS-FACTORIAL HepG2 Assay for human Nuclear Receptor Related Protein 1 (NURR1) (AID 2282985; active = hit-call score of the fitted dose curve at least 0.9, where 1 is the maximum). As to conditions: HepG2 Attagene TRANS reporter, mRNA readout. The essentials:
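Transient transfection of HepG2, human liver cells, with multiple GAL4-UAS reporter transcription units. Cells dosed 24 h, RNA isolated, reverse-transcribed, PCR-amplified, FAM-labelled, HpaI-digested, sized by capillary electrophoresis. DMSO served as negative control.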

Assay [16] concerns the target Glucocorticoid receptor (Homo sapiens) (UniProt P04150). Put plainly: ATG_GR_TRANS: Attagene TRANS-FACTORIAL HepG2 Assay for human Glucocorticoid Receptor (GR) (AID 2282978; active = hit-call score of the fitted dose curve at least 0.9, where 1 is the maximum;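 also: activators score as hits since higher reporter transcript over DMSO is fitted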). As to conditions: HepG2 Attagene TRANS GR reporter, mRNA transcription. The method in brief: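 HepG2 cells transiently transfected with GAL4-UAS reporter units and exogenous GR-Gal4 chimera, dosed 24 h. Reporter mRNA by RT-PCR, FAM labeling, HpaI digest and capillary electrophoresis; gain-of-signal fit versus DMSO.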

In assay [17] the target is Oxysterols receptor LXR-beta (Homo sapiens) (UniProt P55055). The assay can be described thus: ATG_LXRb_TRANS: Attagene TRANS-FACTORIAL HepG2 Assay for human Liver X Receptor beta (LXRb) (AID 2282981; active = hit-call score of the fitted dose curve at least 0.9, where 1 is the maximum). The following applies: HepG2 Attagene TRANS GAL4-LXRb reporter, mRNA. The essentials: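 Transient transfection HepG2 (multiplexed RTUs, GAL4-UAS); NR-Gal4 chimera; 24 h exposure; RNA → RT-PCR → 6-FAM primer extension → HpaI → CE; increase vs DMSO.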
Sequence of Oxysterols receptor LXR-beta (Homo sapiens) (P55055 whole entry, looked up, the tested form may be a part): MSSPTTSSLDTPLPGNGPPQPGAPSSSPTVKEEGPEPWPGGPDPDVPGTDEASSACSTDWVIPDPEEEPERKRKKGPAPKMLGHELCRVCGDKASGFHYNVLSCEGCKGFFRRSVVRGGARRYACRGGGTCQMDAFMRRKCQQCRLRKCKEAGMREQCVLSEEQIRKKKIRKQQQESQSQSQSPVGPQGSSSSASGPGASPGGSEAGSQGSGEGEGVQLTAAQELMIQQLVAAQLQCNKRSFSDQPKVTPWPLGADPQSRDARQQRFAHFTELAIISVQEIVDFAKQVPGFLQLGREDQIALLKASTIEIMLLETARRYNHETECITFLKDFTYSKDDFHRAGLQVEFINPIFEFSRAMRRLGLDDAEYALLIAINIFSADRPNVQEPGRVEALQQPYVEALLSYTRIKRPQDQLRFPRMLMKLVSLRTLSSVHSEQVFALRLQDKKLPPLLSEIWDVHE

Sequence of Glucocorticoid receptor (Homo sapiens) (P04150 whole entry, looked up, the tested form may be a part): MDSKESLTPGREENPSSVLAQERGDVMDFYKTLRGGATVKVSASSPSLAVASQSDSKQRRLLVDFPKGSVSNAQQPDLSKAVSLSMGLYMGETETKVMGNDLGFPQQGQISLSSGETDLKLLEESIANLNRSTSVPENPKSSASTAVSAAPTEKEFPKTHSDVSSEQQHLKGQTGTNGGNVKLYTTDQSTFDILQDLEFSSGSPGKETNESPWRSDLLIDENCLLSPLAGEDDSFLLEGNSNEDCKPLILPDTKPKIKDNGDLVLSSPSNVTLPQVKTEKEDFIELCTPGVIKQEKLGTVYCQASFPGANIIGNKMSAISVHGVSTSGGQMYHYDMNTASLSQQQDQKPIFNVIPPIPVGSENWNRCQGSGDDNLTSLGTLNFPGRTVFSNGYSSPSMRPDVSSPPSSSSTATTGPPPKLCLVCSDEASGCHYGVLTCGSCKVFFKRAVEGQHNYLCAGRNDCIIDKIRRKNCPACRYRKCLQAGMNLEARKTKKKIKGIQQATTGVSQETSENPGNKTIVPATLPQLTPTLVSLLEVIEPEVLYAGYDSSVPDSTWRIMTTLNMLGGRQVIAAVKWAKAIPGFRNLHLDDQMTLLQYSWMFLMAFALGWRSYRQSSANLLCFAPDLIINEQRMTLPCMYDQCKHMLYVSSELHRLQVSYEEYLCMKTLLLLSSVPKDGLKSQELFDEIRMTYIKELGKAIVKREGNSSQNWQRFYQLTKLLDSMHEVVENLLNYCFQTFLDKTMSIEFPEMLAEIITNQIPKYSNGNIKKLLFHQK
Sequence of Oxysterols receptor LXR-alpha (Homo sapiens) (Q13133 whole entry, looked up): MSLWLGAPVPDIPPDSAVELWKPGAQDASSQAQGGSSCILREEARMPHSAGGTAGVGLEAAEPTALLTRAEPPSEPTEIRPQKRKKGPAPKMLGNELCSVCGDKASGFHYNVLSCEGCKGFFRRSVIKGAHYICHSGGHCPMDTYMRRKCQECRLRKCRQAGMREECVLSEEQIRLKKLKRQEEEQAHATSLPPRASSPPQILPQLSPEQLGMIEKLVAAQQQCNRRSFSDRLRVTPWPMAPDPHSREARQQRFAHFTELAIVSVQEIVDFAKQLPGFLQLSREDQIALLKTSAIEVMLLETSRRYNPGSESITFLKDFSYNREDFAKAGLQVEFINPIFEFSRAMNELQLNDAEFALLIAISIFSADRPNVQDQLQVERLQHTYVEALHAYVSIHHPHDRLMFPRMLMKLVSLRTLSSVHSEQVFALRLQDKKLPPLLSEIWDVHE
Sequence of Nuclear receptor subfamily 4 group A member 2 (Homo sapiens) (P43354 whole entry, looked up, the tested form may be a part): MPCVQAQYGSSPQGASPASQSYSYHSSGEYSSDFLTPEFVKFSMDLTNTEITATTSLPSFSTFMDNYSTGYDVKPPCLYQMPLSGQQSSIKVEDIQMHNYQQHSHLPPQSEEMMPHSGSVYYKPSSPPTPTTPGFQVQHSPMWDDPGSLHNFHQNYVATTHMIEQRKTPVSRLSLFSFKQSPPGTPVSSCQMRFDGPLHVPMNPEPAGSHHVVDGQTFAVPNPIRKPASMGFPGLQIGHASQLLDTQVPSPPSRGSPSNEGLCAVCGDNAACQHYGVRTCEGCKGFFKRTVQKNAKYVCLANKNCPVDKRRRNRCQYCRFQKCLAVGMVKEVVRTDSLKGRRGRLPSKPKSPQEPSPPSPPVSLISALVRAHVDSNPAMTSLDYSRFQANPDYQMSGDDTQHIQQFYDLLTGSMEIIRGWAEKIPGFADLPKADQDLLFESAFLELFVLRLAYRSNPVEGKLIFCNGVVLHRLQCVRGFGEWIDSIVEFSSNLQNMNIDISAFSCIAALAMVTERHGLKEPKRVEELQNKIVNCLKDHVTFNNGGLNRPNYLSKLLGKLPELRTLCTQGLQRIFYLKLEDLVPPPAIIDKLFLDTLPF
Sequence of Nuclear respiratory factor 1 (Homo sapiens) (Q16656 whole entry, looked up): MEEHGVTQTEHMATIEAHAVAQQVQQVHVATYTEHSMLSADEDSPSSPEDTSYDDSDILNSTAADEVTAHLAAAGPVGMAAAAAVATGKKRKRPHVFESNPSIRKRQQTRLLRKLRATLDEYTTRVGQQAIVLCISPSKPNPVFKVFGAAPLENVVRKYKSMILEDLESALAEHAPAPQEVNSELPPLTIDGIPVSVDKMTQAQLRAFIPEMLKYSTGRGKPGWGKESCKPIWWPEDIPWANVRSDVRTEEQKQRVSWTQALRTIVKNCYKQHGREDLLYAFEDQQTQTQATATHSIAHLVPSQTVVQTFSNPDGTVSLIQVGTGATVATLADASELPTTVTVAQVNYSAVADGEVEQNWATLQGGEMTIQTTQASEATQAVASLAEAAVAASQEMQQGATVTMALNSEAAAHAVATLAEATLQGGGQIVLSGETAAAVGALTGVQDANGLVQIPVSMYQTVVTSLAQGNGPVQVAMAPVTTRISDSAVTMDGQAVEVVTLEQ
Sequence of X-box-binding protein 1 (Homo sapiens) (P17861 whole entry, looked up): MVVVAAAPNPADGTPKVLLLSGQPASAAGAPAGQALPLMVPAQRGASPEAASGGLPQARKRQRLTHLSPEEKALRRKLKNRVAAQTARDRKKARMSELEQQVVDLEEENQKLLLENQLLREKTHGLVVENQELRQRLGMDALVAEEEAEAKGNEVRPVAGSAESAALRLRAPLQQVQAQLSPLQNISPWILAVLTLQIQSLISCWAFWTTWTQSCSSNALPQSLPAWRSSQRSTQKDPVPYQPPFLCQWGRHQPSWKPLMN
Sequence of Transcriptional activator Myb (Homo sapiens) (P10242 whole entry, looked up): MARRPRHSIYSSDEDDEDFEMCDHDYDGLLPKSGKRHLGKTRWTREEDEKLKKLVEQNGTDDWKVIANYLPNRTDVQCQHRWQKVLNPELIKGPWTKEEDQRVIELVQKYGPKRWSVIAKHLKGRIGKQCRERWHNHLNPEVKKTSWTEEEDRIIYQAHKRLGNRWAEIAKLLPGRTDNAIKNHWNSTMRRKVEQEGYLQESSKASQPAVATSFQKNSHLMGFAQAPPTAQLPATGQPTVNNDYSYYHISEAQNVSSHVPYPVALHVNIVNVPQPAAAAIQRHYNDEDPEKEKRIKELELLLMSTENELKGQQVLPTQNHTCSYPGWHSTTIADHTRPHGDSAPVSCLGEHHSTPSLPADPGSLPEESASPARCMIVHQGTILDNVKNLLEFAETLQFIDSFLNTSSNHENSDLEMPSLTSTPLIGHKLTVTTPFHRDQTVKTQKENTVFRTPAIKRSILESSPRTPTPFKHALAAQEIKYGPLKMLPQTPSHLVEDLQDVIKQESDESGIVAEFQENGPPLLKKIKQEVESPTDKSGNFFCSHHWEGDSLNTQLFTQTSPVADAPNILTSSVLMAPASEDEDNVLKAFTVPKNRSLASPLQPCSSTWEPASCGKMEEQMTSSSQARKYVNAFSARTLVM
Sequence of Bile acid receptor (Homo sapiens) (Q96RI1 whole entry, looked up, the tested form may be a part): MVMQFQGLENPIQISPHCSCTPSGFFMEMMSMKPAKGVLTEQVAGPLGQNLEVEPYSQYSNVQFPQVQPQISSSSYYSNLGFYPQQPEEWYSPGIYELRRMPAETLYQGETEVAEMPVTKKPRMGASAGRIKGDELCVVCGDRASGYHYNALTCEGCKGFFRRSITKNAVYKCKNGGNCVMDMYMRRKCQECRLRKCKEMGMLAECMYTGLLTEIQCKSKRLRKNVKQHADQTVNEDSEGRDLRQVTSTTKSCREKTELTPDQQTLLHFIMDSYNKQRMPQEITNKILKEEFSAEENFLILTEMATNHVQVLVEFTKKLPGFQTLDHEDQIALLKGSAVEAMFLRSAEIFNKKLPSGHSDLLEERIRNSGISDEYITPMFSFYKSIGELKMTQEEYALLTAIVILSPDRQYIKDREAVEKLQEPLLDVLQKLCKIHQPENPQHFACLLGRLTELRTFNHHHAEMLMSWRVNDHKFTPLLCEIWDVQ
Sequence of Hepatocyte nuclear factor 4-alpha (Homo sapiens) (P41235 whole entry, looked up, the tested form may be a part): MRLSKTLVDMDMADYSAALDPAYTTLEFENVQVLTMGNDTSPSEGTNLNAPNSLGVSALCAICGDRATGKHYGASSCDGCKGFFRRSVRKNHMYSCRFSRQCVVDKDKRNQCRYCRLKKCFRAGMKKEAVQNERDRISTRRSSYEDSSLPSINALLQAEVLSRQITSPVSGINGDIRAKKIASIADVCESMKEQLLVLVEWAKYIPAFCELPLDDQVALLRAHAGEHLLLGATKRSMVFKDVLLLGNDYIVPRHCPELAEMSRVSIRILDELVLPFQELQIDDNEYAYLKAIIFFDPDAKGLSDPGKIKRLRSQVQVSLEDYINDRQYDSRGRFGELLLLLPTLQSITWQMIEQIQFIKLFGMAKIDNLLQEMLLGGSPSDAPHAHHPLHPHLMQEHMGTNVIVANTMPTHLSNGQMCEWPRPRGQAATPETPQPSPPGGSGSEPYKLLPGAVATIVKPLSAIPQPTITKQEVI

Regarding `C=C(C)C(=O)OCCOCCOCCOCCOC(=O)C(=C)C`, the compound was classed as inactive in assay [1], in assay [2], in [3], in [4], in assay [5] and in [6]. Further, the outcome in [7], in assay [8], in assay [9], in [10] and in assay [11] was inactive.
On to `c1ccc2[nH]cnc2c1`, for which the compound was classed as inactive in assay [1], in assay [2], in [3], in assay [4], in assay [5] and in assay [6]. Further, the compound was classed as inactive in assay [12], in assay [13], in [7], in assay [14], in assay [15] and in [9]. Moreover, the outcome in assay [10] and in assay [11] was inactive.
As for `Cc1ncc[nH]1`, the result in assay [1], in assay [2], in assay [3], in assay [4], in assay [5] and in assay [16] was inactive. Besides, the compound was called inactive in assay [12], in assay [13], in assay [7], in assay [8], in assay [14] and in assay [9]. In addition, the call in assay [10] and in assay [11] was inactive.
As to `CCCC(O)C(O)CO` (centres undefined), the result in [1], in [2], in assay [3], in assay [4], in assay [5] and in [17] was inactive. In addition, the outcome in assay [7], in [9], in [10] and in assay [11] was inactive.
For `CN(C)C(=S)SC(=S)N(C)C`, the compound was classed as inactive in assay [1], in [2], in assay [3], in [4], in [5] and in assay [12]. In addition, the outcome in assay [7], in assay [14], in assay [15], in assay [9], in assay [10] and in assay [11] was inactive.
On to `CCc1cc(C(C)(C)C)c(O)c(C(C)(C)C)c1`, for which the outcome in [1], in [2], in [3], in assay [4], in assay [5] and in [16] was inactive. Further, the outcome in assay [12], in assay [13], in assay [17], in [9] and in [10] was inactive. In addition, the concentration at half-maximal activity (AC50) (usually the midpoint of the concentration-response curve, whichever way the signal moves) in assay [15] was 11.4 µM (active); in assay [11], 54 µM (active).
On to `CC1(C)O[C@@H]2C[C@H]3[C@@H]4CCC5=CC(=O)C=C[C@]5(C)[C@@]4(F)[C@@H](O)C[C@]3(C)[C@]2(C(=O)CO)O1`, for which the compound was called inactive in assay [1], in assay [2], in [3], in assay [4], in assay [5] and in [12]. Also, the compound was classed as inactive in [13], in [17], in assay [14], in assay [15], in assay [9] and in [10]. In addition, the result in [11] was inactive. In addition, the AC50 in assay [16] is 0.488 µM (active).
As to `CC(C)c1ccccc1O`, the outcome in assay [1], in [2], in [3], in [4], in assay [5] and in [13] was inactive. In addition, the outcome in [8], in [10] and in assay [11] was inactive.
On to `CCCC(C)C(O)CC` (centres undefined), for which the compound was classed as inactive in assay [1], in [2], in assay [3], in assay [4], in [5] and in [16]. Moreover, the outcome in assay [13], in assay [17], in assay [15], in assay [9] and in assay [10] was inactive.
Regarding `O=C(c1ccccc1)C(O)c1ccccc1` (centres undefined), the compound was called inactive in assay [1], in assay [2], in assay [3], in [4], in assay [5] and in assay [16]. Besides, the result in assay [13], in [15], in assay [9], in assay [10] and in assay [11] was inactive.

The record behind these values is PubChem BioAssay (EPA / NIEHS).
